# Structures can show the parent of a compound that is named as a salt.
# System: Pseudogymnoascus destructans 20631-21
# Assay: growth activity index (DuctApe, 0 = no growth, 9 = maximal growth) (index 0-9); higher = more fungal growth (less inhibition), active = 0 or less; extreme values may be limits of the assay
# Conditions: concentration level (1-4, increasing; Biolog proprietary): 3; temperature: 13 °C; YPD
# 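Also: biolog Phenotype Microarray plates PM21–25, OD595 followed daily over 11 days, growth curves converted to index, mean of two independent experiments.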
row,SMILES,growth activity index
1,O=C(O)/C=C/c1ccccc1 [Cinnamic acid] (Biolog plate: PM25),5 (inactive)
2,Cn1c(=O)c2c(ncn2C)n(C)c1=O [Caffeine] (Biolog plate: PM22),0 (active)
3,[I-].[K+] [Potassium iodide] (Biolog plate: PM22),0 (active)
4,O=c1cn[nH]c(=O)[nH]1 [6-Azauracil] (Biolog plate: PM24),4.67 (inactive)
5,CC(CN1c2ccccc2Sc2ccccc21)N(C)C (stereo not given) [Promethazine] (Biolog plate: PM21),1 (inactive)
6,O=C([O-])c1ccccc1O.[Na+] [Sodium Salicylate] (Biolog plate: PM25),4 (inactive)
7,CN1CCN(CCCN2c3ccccc3Sc3ccc(C(F)(F)F)cc32)CC1 [Trifluoperazine] (Biolog plate: PM21),3.5 (inactive)
8,NC(CO)C(=O)NO (racemic) [DL-Serine hydroxamate] (Biolog plate: PM22),0 (active)
9,NC(N)=NCCC[C@H](N)C(=O)NO [L-Arginine hydroxamate] (Biolog plate: PM22),3.33 (inactive)
10,NC(N)=O [Urea hydrogen peroxide] (Biolog plate: PM22),4.67 (inactive)
11,CCCCCCCCCCCC[N+](C)(C)CCOc1ccccc1 [Domiphen bromide] (Biolog plate: PM21),0 (active)
12,C[C@@H]1[C@H](O)[C@@H](C)/C=C/C=C/C=C/C=C/C=C/C=C/C=C/[C@H](O[C@@H]2O[C@H](C)[C@@H](O)[C@H](N)[C@@H]2O)C[C@@H]2O[C@](O)(C[C@@H](O)C[C@@H](O)[C@H](O)CC[C@@H](O)C[C@@H](O)CC(=O)O[C@H]1C)C[C@H](O)[C@H]2C(=O)O [Amphotericin B] (Biolog plate: PM24),0 (active)
13,OB(O)O [Boric acid] (Biolog plate: PM22),0 (active)
14,[Cl][Pd][Cl] [Palladium(II) Chloride] (Biolog plate: PM25),4.67 (inactive)
15,N=C(N)c1ccc(OCCCCCOc2ccc(C(=N)N)cc2)cc1 [Pentamidine Isethionate] (Biolog plate: PM24),8 (inactive)
16,NC(=O)NO [Hydroxyurea] (Biolog plate: PM25),0 (active)
17,Nc1c2ccccc2nc2ccccc12 [9-Aminoacridine] (Biolog plate: PM24),7 (inactive)
18,Cc1cc(N)c2ccccc2[n+]1CCCCCCCCCC[n+]1c(C)cc(N)c2ccccc21 [Dequalinium chloride] (Biolog plate: PM23),2 (inactive)
19,NCC(=O)O [Glycine hydrochloride] (Biolog plate: PM23),2 (inactive)
20,[F-].[Na+] [Sodium Fluoride] (Biolog plate: PM24),5.33 (inactive)
21,[Cl][Cu][Cl] [Cupric chloride] (Biolog plate: PM23),6 (inactive)
22,COc1ccc2cc3[n+](cc2c1OC)CCc1cc2c(cc1-3)OCO2 [Berberine Chloride] (Biolog plate: PM24),0.333 (inactive)
23,CCCCCCCCCCCCCCCCOP(=O)([O-])OCC[N+](C)(C)C [Miltefosine] (Biolog plate: PM22),0 (active)
24,CN(C)C(=O)/N=N/C(=O)N(C)C [Diamide] (Biolog plate: PM21),0 (active)
25,NC[C@@H]1O[C@H](O[C@H]2[C@@H](O)[C@H](O[C@@H]3[C@@H](O)[C@H](N)C[C@H](N)[C@H]3O[C@H]3O[C@H](CN)[C@@H](O)[C@H](O)[C@H]3N)O[C@@H]2CO)[C@H](N)[C@@H](O)[C@@H]1O [Neomycin] (Biolog plate: PM21),2.5 (inactive)
26,O=S(=O)([O-])[O-].[Cu+2] [Copper (II) sulfate] (Biolog plate: PM21),6 (inactive)
27,N.N.O=S(=O)(O)O [Ammonium Sulfate] (Biolog plate: PM23),4 (inactive)
28,N[C@H](CO)C(=O)O [D-Serine] (Biolog plate: PM22),4 (inactive)
29,CC(C)Cc1ccc(C(C)C(=O)O)cc1 (stereo not given) [Ibuprofen] (Biolog plate: PM25),4 (inactive)
30,O=NO [Sodium Nitrite] (Biolog plate: PM23),1 (inactive)
